Screen size: about 5,500 compounds; about 2,000 (36%) were called active. About 18% were inconclusive and are not listed. Rule as the data show it: active = normalized growth mostly below about 0.91 (no sharp cut-off); inconclusive = no clear call, values can overlap the other calls; inactive = mostly above about 0.92. The list shows a part of the results.
Assay: chemical genetic growth profiling, strain panel (AID 1159580);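 also: tested at 20 µM; growth read once vehicle control cultures reached saturation at 30 °C; 1 = growth at the plate median or of vehicle wells; lower values mean less growth of the strain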
Details: growth OD
[1] = S. cerevisiae deletion strains, locus YAL013W, strain DEP1, stronger effect = lower value
[2] = S. cerevisiae deletion strains, locus YBR229C, strain ROT2, stronger effect = lower value
[3] = S. cerevisiae deletion strains, locus YDL101C, strain DUN1, stronger effect = lower value
[4] = S. cerevisiae deletion strains, locus YDR150W, strain NUM1, stronger effect = lower value
[5] = S. cerevisiae deletion strains, locus YEL061C, strain CIN8, stronger effect = lower value
[6] = S. cerevisiae deletion strains, locus YGR078C, strain PAC10, stronger effect = lower value
[7] = S. cerevisiae deletion strains, locus YHR030C, strain SLT2, stronger effect = lower value
[8] = S. cerevisiae deletion strains, locus YHR087W, strain rtc3, stronger effect = lower value
[9] = S. cerevisiae deletion strains, locus YJR043C, strain POL32, stronger effect = lower value
[10] = S. cerevisiae deletion strains, locus YJR075W, strain HOC1, stronger effect = lower value
[11] = S. cerevisiae deletion strains, locus YKL190W, strain CNB1, stronger effect = lower value
[12] = S. cerevisiae deletion strains, locus YLR039C, strain RIC1, stronger effect = lower value
[13] = S. cerevisiae deletion strains, locus YLR058C, strain SHM2 (second series), stronger effect = lower value
[14] = S. cerevisiae deletion strains, locus YLR085C, strain ARP6, stronger effect = lower value
[15] = S. cerevisiae deletion strains, locus YLR262C, strain YPT6, stronger effect = lower value
[16] = S. cerevisiae deletion strains, locus YML094W, strain GIM5, stronger effect = lower value
[17] = S. cerevisiae deletion strains, locus YMR219W, strain ESC1, stronger effect = lower value
[18] = S. cerevisiae deletion strains, locus YMR263W, strain SAP30, stronger effect = lower value
[19] = S. cerevisiae deletion strains, locus YNL153C, strain GIM3, stronger effect = lower value
[20] = S. cerevisiae deletion strains, locus YNL298W, strain CLA4 (second series), stronger effect = lower value
[21] = S. cerevisiae deletion strains, locus YNL322C, strain KRE1, stronger effect = lower value
[22] = S. cerevisiae deletion strains, locus YNR030W, strain Alg12, stronger effect = lower value
[23] = S. cerevisiae deletion strains, locus YPL055C, strain LGE1, stronger effect = lower value
[24] = S. cerevisiae deletion strains, locus YPL241C, strain CIN2, stronger effect = lower value
[25] = S. cerevisiae deletion strains, locus YPR135W, strain CTF4, stronger effect = lower value
[26] = S. cerevisiae strains, strain wild type, stronger effect = lower value
[27] = S. cerevisiae deletion strains, locus YAR019C, strain CDC15, stronger effect = lower value
[28] = S. cerevisiae deletion strains, locus YBL105C, strain PKC1, stronger effect = lower value
[29] = S. cerevisiae deletion strains, locus YBR135W, strain CKS1, stronger effect = lower value
[30] = S. cerevisiae deletion strains, locus YBR136W, strain MEC1, stronger effect = lower value
[31] = S. cerevisiae deletion strains, locus YBR160W, strain CDC28, stronger effect = lower value
[32] = S. cerevisiae deletion strains, locus YDL017W, strain CDC7, stronger effect = lower value
[33] = S. cerevisiae deletion strains, locus YDL028C, strain MPS1, stronger effect = lower value
[34] = S. cerevisiae deletion strains, locus YDL108W, strain KIN28, stronger effect = lower value
[35] = S. cerevisiae deletion strains, locus YDL132W, strain cdc53, stronger effect = lower value
[36] = S. cerevisiae deletion strains, locus YDL214C, strain PRR2, stronger effect = lower value
[37] = S. cerevisiae deletion strains, locus YDR052C, strain DBF4, stronger effect = lower value
[38] = S. cerevisiae deletion strains, locus YDR054C, strain cdc34, stronger effect = lower value
[39] = S. cerevisiae deletion strains, locus YDR226W, strain ADK1, stronger effect = lower value
[40] = S. cerevisiae deletion strains, locus YDR477W, strain SNF1, stronger effect = lower value
[41] = S. cerevisiae deletion strains, locus YER123W, strain YCK3, stronger effect = lower value
[42] = S. cerevisiae deletion strains, locus YER133W, strain GLC7, stronger effect = lower value
[43] = S. cerevisiae deletion strains, locus YFL009W, strain cdc4, stronger effect = lower value
[44] = S. cerevisiae deletion strains, locus YFL029C, strain CAK1, stronger effect = lower value
[45] = S. cerevisiae deletion strains, locus YFR003C, strain YPI1, stronger effect = lower value
[46] = S. cerevisiae deletion strains, locus YFR019W, strain FAB1, stronger effect = lower value
[47] = S. cerevisiae deletion strains, locus YFR028C, strain CDC14, stronger effect = lower value
[48] = S. cerevisiae deletion strains, locus YGR040W, strain KSS1, stronger effect = lower value
[49] = S. cerevisiae deletion strains, locus YGR052W, strain FMP48, stronger effect = lower value
[50] = S. cerevisiae deletion strains, locus YGR092W, strain DBF2, stronger effect = lower value
[51] = S. cerevisiae deletion strains, locus YHR079C, strain IRE1, stronger effect = lower value
[52] = S. cerevisiae deletion strains, locus YHR082C, strain KSP1, stronger effect = lower value
[53] = S. cerevisiae deletion strains, locus YHR205W, strain SCH9, stronger effect = lower value
[54] = S. cerevisiae deletion strains, locus YIL147C, strain SLN1, stronger effect = lower value
[55] = S. cerevisiae deletion strains, locus YJL095W, strain BCK1, stronger effect = lower value
[56] = S. cerevisiae deletion strains, locus YJL157C, strain FAR1, stronger effect = lower value
[57] = S. cerevisiae deletion strains, locus YJR016C, strain ILV3, stronger effect = lower value
[58] = S. cerevisiae deletion strains, locus YJR066W, strain TOR1 (second series), stronger effect = lower value
[59] = S. cerevisiae deletion strains, locus YJR066W, strain TOR1, stronger effect = lower value
[60] = S. cerevisiae deletion strains, locus YKL048C, strain ELM1, stronger effect = lower value
[61] = S. cerevisiae deletion strains, locus YKL067W, strain YNK1, stronger effect = lower value
[62] = S. cerevisiae deletion strains, locus YKL101W, strain HSL1, stronger effect = lower value
[63] = S. cerevisiae deletion strains, locus YKL193C, strain SDS22, stronger effect = lower value
[64] = S. cerevisiae deletion strains, locus YKL203C, strain TOR2, stronger effect = lower value
[65] = S. cerevisiae deletion strains, locus YLR113W, strain HOG1, stronger effect = lower value
[66] = S. cerevisiae deletion strains, locus YLR133W, strain CKI1, stronger effect = lower value
[67] = S. cerevisiae deletion strains, locus YLR403W, strain SFP1, stronger effect = lower value
[68] = S. cerevisiae deletion strains, locus YML070W, strain DAK1, stronger effect = lower value
[69] = S. cerevisiae deletion strains, locus YMR001C, strain CDC5, stronger effect = lower value
[70] = S. cerevisiae deletion strains, locus YMR205C, strain PFK2 (second series), stronger effect = lower value
[71] = S. cerevisiae deletion strains, locus YMR277W, strain FCP1, stronger effect = lower value
[72] = S. cerevisiae deletion strains, locus YNL006W, strain LST8, stronger effect = lower value
[73] = S. cerevisiae deletion strains, locus YNL020C, strain ARK1, stronger effect = lower value
[74] = S. cerevisiae deletion strains, locus YNL161W, strain CBK1, stronger effect = lower value
[75] = S. cerevisiae deletion strains, locus YNL183C, strain NPR1, stronger effect = lower value
[76] = S. cerevisiae deletion strains, locus YNL207W, strain RIO2, stronger effect = lower value
[77] = S. cerevisiae deletion strains, locus YNL222W, strain SSU72, stronger effect = lower value
[78] = S. cerevisiae deletion strains, locus YNL307C, strain MCK1 (second series), stronger effect = lower value
[79] = S. cerevisiae deletion strains, locus YOL078W, strain AVO1, stronger effect = lower value
[80] = S. cerevisiae deletion strains, locus YOL136C, strain PFK27, stronger effect = lower value
[81] = S. cerevisiae deletion strains, locus YOR061W, strain CKA2, stronger effect = lower value
[82] = S. cerevisiae deletion strains, locus YOR119C, strain RIO1, stronger effect = lower value
[83] = S. cerevisiae deletion strains, locus YOR231W, strain MKK1, stronger effect = lower value
[84] = S. cerevisiae deletion strains, locus YOR329C, strain SCD5, stronger effect = lower value
[85] = S. cerevisiae deletion strains, locus YPL031C, strain PHO85, stronger effect = lower value
[86] = S. cerevisiae deletion strains, locus YPL153C, strain RAD53, stronger effect = lower value
[87] = S. cerevisiae deletion strains, locus YPL204W, strain HRR25, stronger effect = lower value
[88] = S. cerevisiae deletion strains, locus YPL209C, strain IPL1, stronger effect = lower value
[89] = S. cerevisiae deletion strains, locus YPL256C, strain CLN2, stronger effect = lower value
[90] = S. cerevisiae deletion strains, locus YPR025C, strain CCL1, stronger effect = lower value
[91] = S. cerevisiae deletion strains, locus YPR106W, strain ISR1, stronger effect = lower value
[92] = S. cerevisiae deletion strains, strain TSCII, stronger effect = lower value

Measured: normalized growth

Cc1ccc(-n2nc(-c3ccc(OC(F)(F)F)cc3)cc2NC(=O)Nc2ccc(OC(F)(F)F)cc2)cc1C
inactive: [1] 1 | [2] 1.02 | [3] 1.01 | [4] 1.02 | [5] 1.01 | [6] 1.04 | [7] 1.09 | [8] 1.01 | [9] 1.02 | [10] 1.03 | [11] 1.02 | [12] 1.08 | [13] 1.02 | [14] 1.17 | [15] 1.05 | [16] 1.02 | [17] 1.02 | [18] 1.05 | [19] 0.996 | [20] 1.05 | [21] 1 | [22] 1.01 | [23] 1.06 | [24] 1.08 | [25] 0.996 | [26] 1.02

Nc1cc(-c2ccc(OC(F)(F)F)cc2)nn1-c1ccc(Cl)c(Cl)c1
inactive: [27] 0.979 | [28] 1.01 | [29] 0.981 | [30] 1.02 | [31] 0.983 | [32] 0.994 | [33] 1.01 | [3] 1 | [34] 1.01 | [35] 0.971 | [37] 0.985 | [38] 0.904 | [39] 0.983 | [43] 1.01 | [44] 0.969 | [45] 1 | [47] 1 | [53] 0.635 | [54] 1 | [57] 1 | [59] 0.669 | [63] 0.982 | [67] 0.676 | [69] 0.999 | [71] 0.993 | [72] 1 | [74] 0.992 | [76] 0.989 | [77] 0.99 | [79] 1 | [84] 1.01 | [88] 0.966 | [90] 0.975 | [92] 1.01
active: [36] 0.565 | [40] 0.487 | [41] 0.249 | [42] 0.577 | [46] 0.574 | [48] 0.488 | [49] 0.446 | [50] 0.388 | [7] 0.317 | [51] 0.448 | [52] 0.521 | [55] 0.254 | [56] 0.706 | [58] 0.589 | [60] 0.752 | [61] 0.597 | [62] 0.268 | [64] 0.454 | [65] 0.317 | [66] 0.644 | [68] 0.439 | [70] 0.605 | [73] 0.53 | [75] 0.378 | [78] 0.335 | [80] 0.672 | [81] 0.355 | [82] 0.528 | [83] 0.349 | [85] 0.29 | [86] 0.193 | [87] 0.285 | [89] 0.604 | [91] 0.643

CCOC(=O)NC(=S)NC12CC3CC(CC(C3)C1)C2
inactive: [27] 0.978 | [28] 0.983 | [29] 0.977 | [30] 0.962 | [31] 0.984 | [32] 0.982 | [33] 0.978 | [3] 0.979 | [34] 0.957 | [35] 0.971 | [36] 0.875 | [37] 0.993 | [38] 0.967 | [39] 0.975 | [40] 0.894 | [41] 0.827 | [42] 0.86 | [43] 0.972 | [44] 0.974 | [45] 0.981 | [46] 0.955 | [47] 0.97 | [48] 0.872 | [49] 0.947 | [50] 0.787 | [7] 0.897 | [51] 0.915 | [52] 0.946 | [53] 0.965 | [54] 0.981 | [55] 0.964 | S. cerevisiae deletion strains, locus YJL128C, strain PBS2, stronger effect = lower value 0.953 | [56] 0.865 | [57] 0.985 | [58] 0.789 | [59] 0.903 | [60] 0.968 | [61] 0.896 | [62] 0.923 | [63] 0.982 | [64] 0.958 | [65] 0.926 | [66] 0.934 | [67] 0.851 | [68] 0.878 | [69] 0.973 | [70] 0.917 | [71] 0.977 | [72] 0.971 | [73] 0.901 | [74] 0.987 | [75] 0.939 | [76] 0.97 | [77] 0.982 | [78] 0.881 | [79] 0.972 | [80] 0.898 | [81] 0.845 | [82] 0.934 | [83] 0.926 | [84] 0.984 | [85] 0.87 | [86] 0.863 | [87] 0.876 | [88] 0.981 | [89] 1 | [90] 0.982 | [91] 0.992 | S. cerevisiae deletion strains, locus YPR111W, strain DBF20, stronger effect = lower value 0.996 | S. cerevisiae deletion strains, strain NNK1, stronger effect = lower value 0.988 | [92] 0.971

CCOC(=O)c1cc(-c2ccc(N)cc2)oc1C
inactive: [1] 0.943 | [2] 0.95 | [3] 0.927 | S. cerevisiae deletion strains, locus YDL134C, strain PPH21, stronger effect = lower value 0.939 | [4] 0.822 | [6] 0.942 | S. cerevisiae deletion strains, locus YGR229C, strain SMI1, stronger effect = lower value 0.964 | [8] 0.96 | [9] 0.952 | [10] 0.963 | [13] 0.961 | [17] 0.959 | [18] 0.889 | [21] 0.973 | [26] 0.923
active: S. cerevisiae deletion strains, locus YCL061C, strain MRC1, stronger effect = lower value 0.891 | [5] 0.59 | [7] 0.351 | [11] 0.869 | [12] 0.414 | [14] 0.458 | [15] 0.385 | [16] 0.806 | S. cerevisiae deletion strains, locus YMR307W, strain GAS1, stronger effect = lower value 0.548 | [19] 0.66 | [20] 0.783 | [22] 0.885 | [23] 0.749 | [24] 0.483 | [25] 0.611
